Screening results (PubChem BioAssay)
This excerpt belongs to a sample that is enriched for hits.
Pin1 inhibitor = inhibitors of human Pin1; Potency, µM (highest dose often 115 µM), hits mostly inhibitors; AID 504891; Q13526; 390,000 compounds, 0.009% hits; Pin1 FP peptide displacement, HiFluor488, 10 min; active = well fitted inhibition curve with a large enough effect in the polarisation, with a control signal flat, not every such curve was filed as active; inconclusive = small, poorly fitted or top-dose-only effect, or effect the other way, or a change in a side signal; inactive = no such curve, though single readings can be large or run the other way; the % refers to the polarisation
Tb PGK inh = blocks T. brucei phosphoglycerate kinase. P07378. 380,000 compounds, 0.043% hits. Potency, µM (titrated, usually from 57.5 µM), actives largely listed as inhibitors. PGK/GAPDH coupled, Kinase-Glo luminescence, 60 min; also: nearly all actives have a fitted effect of over 60% in size
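Luminescent ATP detection (Kinase-Glo Plus) follows a 60-minute room-temperature incubation, with wells lacking PGK as controls. Buffer: 100 mM TEA (pH 7.6), 5 mM MgCl2, 0.01% Tween-20. Coupling enzyme GAPDH (100 nM final) supplies unstable 1,3-BPG in-well.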
PI5P4Ka inh = blocks human PI5P4K alpha kinase activity | PI5P4Kalpha enzyme, ADP-Glo luminescence, 60 min; active compounds read low | max response, % | 330,000 compounds, 1.2% hits | AID 652105; active = max response of -50% or lower; inconclusive = between -30% and -50%; inactive = -30% or higher; also: value at the top dose of about 77 µM
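ADP-Glo luminescence end-point after a 60 min room-temperature kinase reaction. PI5P4Kalpha and substrate in HEPES pH 7.4 buffer with EGTA, 0.1% CHAPS and 5% DMSO; ATP at 5 microM final.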
Tb PFK block = T. brucei PFK enzyme inhibition. O15648. T. brucei PFK, ADP-Glo luminescence. Potency, µM (titrated, usually from 57.5 µM), actives largely listed as inhibitors. 330,000 compounds, 0.17% hits; also: nearly all actives have a fitted effect of over 60% in size
Target sequence (O15648 whole entry, looked up): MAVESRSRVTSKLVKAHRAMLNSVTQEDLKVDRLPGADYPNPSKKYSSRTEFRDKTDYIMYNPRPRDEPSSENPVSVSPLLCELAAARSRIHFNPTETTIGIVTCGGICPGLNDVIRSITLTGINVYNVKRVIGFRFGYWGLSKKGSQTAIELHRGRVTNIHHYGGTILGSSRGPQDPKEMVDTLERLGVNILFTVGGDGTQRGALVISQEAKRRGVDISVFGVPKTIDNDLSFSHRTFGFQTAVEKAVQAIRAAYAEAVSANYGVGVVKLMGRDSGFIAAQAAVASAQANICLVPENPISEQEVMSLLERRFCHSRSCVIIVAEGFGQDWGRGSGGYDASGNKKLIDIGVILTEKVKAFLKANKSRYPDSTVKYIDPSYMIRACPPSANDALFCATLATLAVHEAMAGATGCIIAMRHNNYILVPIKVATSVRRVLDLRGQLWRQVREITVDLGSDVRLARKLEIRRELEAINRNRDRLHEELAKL
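Luminescent ADP detection (ADP-Glo, two-step: ATP depletion then ADP-to-ATP conversion for luciferase) reported PFK activity after 45 min room-temperature reaction of 1.25 nM enzyme with 0.5 mM F6P and 0.1 mM ATP at pH 8.0.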
PI4K2A block = blocks human PI4K2A kinase activity; AID 1346378; 420,000 compounds, 0.13% hits; purified PI4K2A, ADP-Glo luminescence, 1 h; active compounds read low; activity change, negative = inhibition, % at 76.9 µM; in the data active = activity change below about -50%; inconclusive = mostly about -30% to -49%
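Compounds are screened against recombinant PI4K2A using PI as substrate and ATP, the latter dispensed at 300 microM. Reactions run one hour at ambient temperature before ADP-Glo detection; full inhibition defined by wells lacking enzyme.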
Each line names hits and unclear results; the compound was inactive in the other large screens. Unless noted, calls follow the shape of the dose curve; as a rule, active = well fitted curve in the direction sought with a large enough effect; inconclusive = small, poorly fitted or top-dose-only effect, or another doubt; inactive = no such curve, though single readings can be large; an effect the other way counts as inactive or inconclusive.

COc1ccc(C2C(C(=O)N3CCC(C)CC3)CC(=O)N2c2ccc(OC)cc2)cc1 (stereo not drawn)	none (no result: Pin1 inhibitor, Tb PGK inh, PI5P4Ka inh, Tb PFK block)
Cc1ccc(NS(=O)(=O)c2cc3c(cc2-c2ccco2)NC(=O)CO3)cc1C	none (no result: Tb PGK inh, PI5P4Ka inh, Tb PFK block, PI4K2A block)
O=C(NCc1ccc2c(c1)OCO2)c1cc2c(s1)CSC2	PI5P4Ka inh -50
CCOc1ccc(-n2c(SCC(=O)Nc3ccc4cn[nH]c4c3)nnc2-c2ccncc2)cc1	none (no result: Pin1 inhibitor, Tb PGK inh, PI5P4Ka inh, Tb PFK block)
O=C(c1ccccc1Cl)N1CCC(Oc2cccnc2)CC1	none (no result: Pin1 inhibitor, Tb PGK inh, PI5P4Ka inh, Tb PFK block)
O=C(O)c1cccc(NC2=C(Cl)C(=O)c3ccccc3C2=O)c1	Pin1 inhibitor inconclusive, PI5P4Ka inh -69
Cc1cc(NS(=O)(=O)C2CCN(C(=O)Cc3ccc(Cl)c(Cl)c3)CC2)no1	none (no result: Pin1 inhibitor, Tb PGK inh, PI5P4Ka inh, Tb PFK block)
C#CCNC(=O)C[C@H]1C[C@@]2(C(=O)OC)C(=C[C@H](C(C)(C)C)O[C@@H]2C)N(Cc2ccco2)C1=O	none (no result: Pin1 inhibitor, Tb PGK inh, PI5P4Ka inh, Tb PFK block)
Cc1ccc(O)c(N=Nc2ccccc2)n1	Tb PGK inh 16µM, PI5P4Ka inh -78, PI4K2A block -67 (no result: Tb PFK block)
CCNC(=O)NC(=O)COC(=O)c1ccccc1SCC(=O)NC(=O)NCC	PI5P4Ka inh -63
Cc1cc(/C=C2/C(=N)N3C(=NC2=O)SN=C3S(C)(=O)=O)c(C)n1-c1ccc(F)cc1	PI5P4Ka inh -64 (no result: Tb PGK inh)
CCOc1ccc(-n2c(C)cc(/C=C3/C(=N)N4C(=NC3=O)SN=C4S(C)(=O)=O)c2C)cc1	Pin1 inhibitor inconclusive, PI5P4Ka inh -64 (no result: Tb PGK inh)
NC(=O)CSc1nc2scc(-c3ccco3)c2c(=O)n1-c1ccccc1	PI5P4Ka inh -70, PI4K2A block inconclusive
CCOc1cc(/C=C2/C(=N)N3C(=NC2=O)SN=C3S(C)(=O)=O)ccc1OS(=O)(=O)c1ccccc1	PI5P4Ka inh -63
O=[N+]([O-])c1cc2c(c3cccnc13)COCO2	Pin1 inhibitor inconclusive, PI5P4Ka inh -56 (no result: Tb PFK block)
COc1ccc(NC(=O)CSc2nc(O)cc(=O)[nH]2)c(OC)c1	none
Cn1c2cc(S(C)=O)sc2c2cnn(Cc3cccc(O)c3)c(=O)c21 (stereo not drawn)	none (no result: Tb PGK inh, PI5P4Ka inh, Tb PFK block, PI4K2A block)
Cc1ccc(-n2cccc2/C=C2/C(=N)N3C(=NC2=O)SN=C3S(C)(=O)=O)cc1Cl	PI5P4Ka inh -74
COc1ccccc1-n1c(C)cc(/C=C2/C(=N)N3C(=NC2=O)SN=C3S(C)(=O)=O)c1C	PI5P4Ka inh -51
O=C1C(Cl)=C(Nc2ccccc2)C(=O)c2ccccc21	none
NC(=O)c1ccsc1NC(=O)COC(=O)c1ccc([N+](=O)[O-])o1	none
O=c1c2c(-c3ccco3)csc2nc(SCc2cn3cccnc3n2)n1-c1ccccc1	PI5P4Ka inh -67, PI4K2A block -58
COc1ccc(Cl)cc1C(=O)OCC(=O)c1c(N)n(C)c(=O)n(C)c1=O	PI4K2A block -71 (no result: Pin1 inhibitor, Tb PFK block)
COc1ccc(Cc2c(O)nc(SC)n(C(C)=O)c2=O)cc1	PI5P4Ka inh -75
COc1cccc(CN(C)Cc2cc(=O)oc3cc(O)c(Cl)cc23)c1	PI5P4Ka inh -78 (no result: Tb PGK inh)
C=CCN1[C@@H](Cc2ccccc2)COc2cccc(F)c2S1(=O)=O	none (no result: Pin1 inhibitor, Tb PGK inh, PI5P4Ka inh, Tb PFK block)
CCCCNC(=O)NS(=O)(=O)c1ccc(NC(=O)CSc2nnc(-c3cccs3)n2-c2ccc(OC)cc2)cc1	none (no result: Pin1 inhibitor, Tb PGK inh, PI5P4Ka inh, Tb PFK block)
c1cnc2ccc3c(c2c1)COCO3	none (no result: Tb PFK block)
O=C1C(Cl)=C(NCCc2ccccc2)C(=O)c2ccccc21	PI5P4Ka inh -85 (no result: Tb PFK block)
COc1ccc(NC(=O)CSc2nnc(-c3cccs3)o2)cc1Cl	none (no result: Pin1 inhibitor, Tb PGK inh, PI5P4Ka inh, Tb PFK block)
Cc1ccc(-c2ccnc(N3CCC(C(N)=O)CC3)n2)cc1	none (no result: Tb PGK inh, PI5P4Ka inh, Tb PFK block, PI4K2A block)
COc1cc(NC(=O)c2ccccc2)c(OC)cc1NC(=O)CSc1[nH]c(=O)cc(C)c1C#N	Pin1 inhibitor inconclusive
O=S(=O)(c1ccc2c(c1)OCCO2)N1CCN(S(=O)(=O)c2ccccc2OC(F)(F)F)CC1	none (no result: Tb PGK inh, PI5P4Ka inh, Tb PFK block, PI4K2A block)
CCSc1nc2c(c(=O)[nH]1)C(c1ccc(C)cc1)C1=C(CCCC1=O)N2 (stereo not drawn)	none
O=C(COC(=O)c1ccccc1SCC(=O)NC1CCS(=O)(=O)C1)NC1CCS(=O)(=O)C1 (stereo not drawn)	none
O=C(NNC(=S)Nc1ccc(C(=O)O)c(O)c1)c1ccncc1	PI5P4Ka inh -85 (no result: Tb PFK block)
O=C1CCCc2c1cc(-c1ccccc1)n2-c1ccc(O)cc1	PI5P4Ka inh inconclusive
COc1cc(/C=C2\C(=N)N3N=C(S(C)(=O)=O)SC3=NC2=O)ccc1OCCOc1ccccc1C	Pin1 inhibitor inconclusive, Tb PGK inh inconclusive, PI5P4Ka inh -57
